G9a block: blocks human histone lysine methyltransferase G9a; 350,000 tested, 8.8% active; Potency, µM (top dose mostly 102 µM), for inactives: at the top dose activity, negative = inhibition, actives largely listed as inhibitors; AID 504332; G9a H3K9 monomethylation, AlphaScreen, 2 h; note: % is set by controls: 0 for no effect and ±100 for the full control effect; nearly all actives have a fitted effect of over 75% in size
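Readings reflect AlphaScreen signal from monomethyl-H3K9 antibody detection. HMT at 20 nM; substrate b-H3K9 500 nM; cofactor SAM 20 uM; 2 h RT reaction; compounds tested as titrations in qHTS with 15 min preincubation.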
GLS inhibitor: inhibitors of human glutaminase (GLS); O94925; GLS enzymatic activity, qHTS titration; Potency, µM (titrated, usually from 45.5 µM), without a hit: at the highest dose activity change, negative = inhibition, actives largely listed as inhibitors; 410,000 tested, 0.21% active; AID 624170; note: % is set by controls: 0 for no effect and ±100 for the full control effect
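Read-out is an Amplex red fluorescence increase coupled through glutamate oxidase and HRP, measured before and after 30 min room-temperature incubation. hKGA is in 45 mM KH2PO4 (pH 8.2) with 0.02% Tween-20; glutamine added as 1mM solution.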
HP1b chromo inh: HP1-beta chromodomain-methylated histone interaction inhibition; AlphaScreen HP1-beta / biotin-H3K9me3 peptide binding; AID 540317; Potency, µM (doses to about 114 µM), inactives show top-dose activity change, negative = inhibition, hits mostly inhibitors; 390,000 tested, 0.56% active; note: nearly all actives have a fitted effect of over 70% in size
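AlphaScreen: HP1-beta (50 nM) preformed 30 min with biotin-H3(1-18)K9me3 peptide (50 nM) in PBS pH 7.4, 0.01% Tween-20. Compound added for 30 min at RT, then streptavidin donor/nickel chelate acceptor beads (10 ug/mL) for 30 min.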
JMJD2A Tudor inh: JMJD2A Tudor domain (human) inhibition; O75164; AlphaScreen JMJD2A-Tudor / H3K4me3 peptide binding; Potency, µM (top dose mostly 114 µM), without a hit: at the top dose activity change, negative = inhibition, usual class: inhibitors; 390,000 tested, 4.4% active; note: % is set by controls: 0 for no effect and ±100 for the full control effect; nearly all actives have a fitted effect of over 50% in size
BAZ2B inh: inhibitors of human BAZ2B bromodomain; AlphaScreen BAZ2B-H3K14Ac peptide displacement; Potency, µM (highest dose often 114 µM), for the others: at the highest dose activity change, negative = inhibition, most hits filed as inhibitors; 360,000 tested, 4.4% active; note: % is set by controls: 0 for no effect and ±100 for the full control effect; nearly all actives have a fitted effect of over 60% in size
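Compounds, titrated to a top concentration of 110 uM, were incubated 30 min at room temperature with preformed BAZ2B/acetyl-K14 H3 peptide complex (50 nM each). Proximity signal was measured by AlphaScreen after 20 min with beads.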
Active calls of the source: *; ? = inconclusive; / = no result given; [ ] = remark or other dose. Hits are enriched below; roughly 10% of the tested compounds scored in any of these assays. Calls come from the whole dose curve; as a rule, active = well fitted curve in the direction sought with a large enough effect; inconclusive = small, poorly fitted or top-dose-only effect, or another doubt; inactive = no such curve, though single readings can be large; an effect the other way counts as inactive or inconclusive. Potency is the fitted concentration of half-maximal effect.

SMILES	G9a block	GLS inhibitor	HP1b chromo inh	JMJD2A Tudor inh	BAZ2B inh
Cc1ccc(N(Cc2cc(=O)[nH]c3ccccc23)C(=O)C(C)C)cc1	50µM*	4%	34%	-9%[11.4 µM]	-5%
COc1ccc(-c2cn3nc(N4CCC(C(=O)Nc5ccc(Cl)cc5C)CC4)sc3n2)cc1	?	3%	18%	-17%	-1%
COc1ccc(CNC(=O)CCNC(=O)N2CCn3c2nc2ccccc23)cc1	45µM*	19%	34%	40µM*	-17%[57.1 µM]
O=C1/C(=C/C=C/c2ccccc2)Oc2c1ccc(O)c2CN1CCN(CCO)CC1	-4%[59 µM]	-29%	12%	-33%	?
C/C(=N\NC(=S)NCc1ccccc1)c1ccc(Br)cc1	-35%	-7%	-5%	-25%	-19%
O=C(CSc1n[nH]c(-c2cccs2)n1)NC1CCS(=O)(=O)C1 (stereo not given)	-6%	0%	32%	0%	0%
Cc1c(NC(=O)C(C)OC(=O)c2cccc([N+](=O)[O-])c2)c(=O)n(-c2ccccc2)n1C (stereo not given)	1%	-2%	30%	-8%	-3%
S=c1[nH]nc(COc2ccccc2)n1/N=C/c1ccncc1	?	-1%	29%	25µM*	-25%
COc1ccc(C(=O)Nc2ccc3[nH]ccc3c2)cc1	/	-3%	44%	1%[57.1 µM]	/
Cc1cccc(C(=O)NNC(=O)Nc2ccccc2)c1	2%	-1%	33%	-18%	-4%
O=C(Nc1ccc(-c2ccc([N+](=O)[O-])cc2)cc1)c1ccccc1F	50µM*	-3%	22%	-6%	-11%
COCCCN1C(=O)C(=O)/C(=C(/O)c2ccc(OC(C)C)cc2)C1c1ccc(O)c(OC)c1 (stereo not given)	56µM*	34%	-7%	50µM*	7%
C(=N\Nc1ccccc1)/c1nc2ccccc2s1	/	2%	46%	-9%	-16%
COC(=O)/C(=N\Nc1ccc(Cl)cc1)Sc1nnc(-c2ccc(OC)cc2)n1C	3.2µM*	1%	16%	?	-35%
COc1ccc(Cl)cc1NC(=O)CN1CCc2ccccc21	22µM*	-4%	27%	-26%	?
COc1cc(NS(=O)(=O)c2ccc(NC(=O)COc3ccccc3Cl)cc2)nc(OC)n1	?	-1%	55%	-26%	11%
COc1ccc(CN2CCNC(=O)C2CC(=O)N(C)CCC2CCOCC2)cc1OC (stereo not given)	71µM*	4%	17%	-23%	-16%
COc1cccc(NC(=S)NC(=O)c2cccnc2)c1	7.9µM*	7%	21%	-6%	-37%
COc1ccc(-c2ccc(SCC(=O)NCc3ccco3)nn2)cc1OC	-105%	-6%	1%	?	11%
CCOc1ccc(C(=O)CN2CCN(S(=O)(=O)c3ccc(Br)cc3)CC2)cc1	32µM*	-4%	62%	-7%	-36%
O=c1[nH]c2cc3c(cc2cc1C(c1nnnn1C1CCCC1)N1CCSCC1)OCCO3 (stereo not given)	-11%[12.7 µM]	1%	14%	-15%	0%
O=C(CSc1nnc(-c2ccccn2)n1Cc1ccccc1)NC1CCCC1	-30%	18%	27%	-2%	89µM*
O=C(CCCn1c(=O)oc2ccccc21)NC1CCCCCC1	7%	/	/	/	11%
S=C(NN=C(c1ccccc1)c1ccccn1)N(Cc1ccccn1)Cc1ccccn1	/	16%	?	13µM*	/
Nc1nc(NC(=O)/C=C\C(=O)O)nn1-c1ccccc1	4%	-2%	43%	-17%[11.4 µM]	22µM*
COc1ccc(/C=N/NC(=O)CN2CCCC2)cc1	3%	3%	34%	-16%	-4%
COc1cccc(C2NC(=O)NC(C)=C2C(=O)Nc2cc(OC)ccc2OC)c1 (stereo not given)	20%[59 µM]	-3%	12%	-14%	/
CC1=NN(c2ccc(S(=O)(=O)O)cc2C)C(=O)C1	25µM*	0%	42%	50µM*	56µM*
CCN(CC(=O)Nc1ccc(NC(C)=O)cc1)C(=O)CSCc1c(C)noc1C	11%[0.501 µM]	4%	24%	-3%	4%
Cc1ccc(OCC(=O)NNC(=S)NC(=O)C(C)(C)C)c(Br)c1	25µM*	11%	-5%	?	-3%

Assay outcomes: PubChem BioAssay, National Center for Advancing Translational Sciences (NCATS)
